ELG1 DNA repair: qHTS screen for small molecules that inhibit ELG1-dependent DNA repair in human embryonic kidney (HEK293T) cells expressing luciferase-tagged ELG1; HEK293T ELG1-luciferase reporter, luminescence, 16 h; DNA damage induced by 5-fluorouridine; Potency, µM (series often up to 46.1 µM), actives largely listed as inhibitors; 330,000 compounds, 2.3% hits; also: nearly all actives have a fitted effect of over 55% in size
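DMSO vehicle served as the neutral condition. Each well held 2,000 cells given 5-fluorouridine plus compound; after 16 hr at 37 °C/5% CO2, ONE-Glo was added and luciferase measured 30 min later.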
ELG1 genotox: qHTS screen for small molecules that induce genotoxicity in human embryonic kidney (HEK293T) cells expressing luciferase-tagged ELG1. AID 504466, 2011. HEK293T ELG1-luciferase reporter, luminescence, 16 h. Potency, µM (series often up to 46 µM), usual class: activators. 330,000 compounds, 1.3% hits; also: nearly all actives have a fitted effect of over 60% in size
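After overnight (16 hr) compound treatment at 37 °C, ELG1-luciferase HEK293T cells were lysed with ONE-Glo; luminescence quantified 30 min later at room temperature.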
FLuc counter: qHTS profiling assay for firefly luciferase inhibitor/activator using purifed enzyme and Km concentrations of substrates (counterscreen for miR-21 project); purified FLuc, Km substrates, luminescence inhibition; Potency, µM (doses to about 57.5 µM), actives largely listed as inhibitors; 360,000 compounds, 6.9% hits; AID 588342, 2011; also: nearly all actives have a fitted effect of over 55% in size
Target sequence (P08659 whole entry, looked up): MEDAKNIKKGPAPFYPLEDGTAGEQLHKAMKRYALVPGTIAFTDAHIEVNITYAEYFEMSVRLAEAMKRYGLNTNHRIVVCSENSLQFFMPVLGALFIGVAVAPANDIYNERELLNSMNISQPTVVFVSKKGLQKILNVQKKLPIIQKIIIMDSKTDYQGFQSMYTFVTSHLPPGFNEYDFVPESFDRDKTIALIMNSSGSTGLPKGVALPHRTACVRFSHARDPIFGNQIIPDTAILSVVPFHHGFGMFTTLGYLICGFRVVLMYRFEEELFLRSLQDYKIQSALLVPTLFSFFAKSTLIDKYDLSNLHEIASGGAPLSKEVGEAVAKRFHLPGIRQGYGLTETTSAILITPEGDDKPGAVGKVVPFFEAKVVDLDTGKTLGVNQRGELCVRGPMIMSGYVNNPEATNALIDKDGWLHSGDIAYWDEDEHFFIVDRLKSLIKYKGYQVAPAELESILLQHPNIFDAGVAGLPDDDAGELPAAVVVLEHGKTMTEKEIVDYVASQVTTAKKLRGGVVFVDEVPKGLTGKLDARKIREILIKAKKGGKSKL
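Purified P. pyralis luciferase, 10 nM final, with Km-level 10 uM D-luciferin and 10 uM ATP in 50 mM Tris acetate pH 7.5, 10 mM Mg acetate, 0.01% Tween-20, 0.05% BSA; 6-point qHTS titration about 60 µM downward; luminescence read.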
SMN2 splice up: qHTS Assay for Enhancers of SMN2 Splice Variant Expression; HEK293 SMN2-luciferase splicing reporter, luminescence, 30-36 h; Potency, µM (titrated, usually from 46.1 µM), most hits filed as activators; 210,000 compounds, 2.8% hits; also: nearly all actives have a fitted effect of over 55% in size
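HEK293 cells carry an SMN2 […]–luciferase reporter in which exon 7 inclusion puts luciferase in frame. Cells were plated 10-12 h before compound addition, then incubated 30-36 h at 37C. ONE-Glo luminescence was read; sodium butyrate at 4.5 mM final served as control.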
Rab9 prom act: qHTS Assay for Rab9 Promoter Activators. Potency, µM (series often up to 9.22 µM), usual class: activators. AID 485297, 2010. Huh7 Rab9 promoter-luciferase reporter, luminescence, 24 h. 320,000 compounds, 2.8% hits; also: nearly all actives have a fitted effect of over 60% in size
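Huh7 cells stably carrying a Rab9 promoter-luciferase reporter, 1500 cells per well in OP-MEM I with 10% FBS, treated with compound 24 hours at 37C. Luciferase activity read by luminescence after 10 minutes with Amplite reagent.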
NPC1 promoter act: qHTS Assay for NPC1 Promoter Activators | Huh7 NPC1 promoter luciferase reporter, 24 h | Potency, µM (top dose mostly 9.22 µM), actives largely listed as activators | 320,000 compounds, 2.4% hits | AID 485313, 2010; also: nearly all actives have a fitted effect of over 60% in size
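NPC1 promoter–luciferase Huh7 cells; 24 h compound; luminescence.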
Hits are given with their value; 0 = inactive; ? = inconclusive; - = no result given; [ ] = another dose, or the depositor's remark. This is a sample that favours compounds with a hit; in the whole collection about 9.2% have one here. Calls follow the shape of the dose curve; as a rule, active = well fitted curve in the direction sought with a large enough effect; inconclusive = small, poorly fitted or top-dose-only effect, or another doubt; inactive = no such curve, though single readings can be large; an effect the other way counts as inactive or inconclusive.

SMILES	ELG1 DNA repair	ELG1 genotox	FLuc counter	SMN2 splice up	Rab9 prom act	NPC1 promoter act
CCn1c(C)nc2cc(C(=O)N/N=C/c3ccccc3)ccc21	?	9.2µM	21.3µM	17.8µM	3.55µM	3.16µM
Cc1ccc(OCCC(=O)Nc2ccc3c(c2)OCO3)cc1	?	0	0	-	0	0
C[C@@H]1CN([C@H](C)CO)C(=O)Cc2cc(NC(=O)Nc3ccccc3)ccc2O[C@@H]1CN(C)Cc1ccc2c(c1)OCO2	16.4µM	0	-	-	-	-
Cn1c(=NC(=O)C2CCCCC2)sc2cc([N+](=O)[O-])ccc21	0	0	0	-	?	0
c1ccc(-c2cc(-c3nn4c(-c5ccco5)nnc4s3)c3ccccc3n2)cc1	21µM	0	0	0	0	0
COc1cccc(-c2nnc(NC(=O)c3ccco3)s2)c1	?	16µM	7.6µM	-	2.2µM	2.2µM
CS(=O)(=O)c1cccc(C(=O)Nc2cccc(-c3nc4ccccc4[nH]3)c2)c1	0	0	12µM	-	0	0
NS(=O)(=O)c1ccc(NC(=O)Nc2ccc3c(c2)OCO3)cc1	?	?	15µM	-	?	?
O=C(N/N=C/c1ccc(OC(=O)c2ccccc2Cl)cc1)c1cc(O)cc(O)c1	0	0	?	-	0	0
CS(=O)(=O)C1=NN2C(=N)/C(=C\c3ccc(OC(=O)c4ccco4)cc3)C(=O)N=C2S1	0	0	?	-	0	0
O=C(c1cc(-c2ccc(F)cc2)nc2ccccc12)N1CCC1	?	0	-	-	-	-
Nc1c(C(=O)c2ccccc2)oc2ccc(Br)cc12	?	4.61µM	3.01µM	15.8µM	3.55µM	3.16µM
O=C(CCCC(=O)NNC(=O)Nc1ccccc1)NNC(=O)Nc1ccccc1	0	0	0	0	0	0
CN(C)c1ccc(C(=O)N=c2sccn2C)cc1[N+](=O)[O-]	?	9.2µM	9.5µM	-	3.2µM	2.2µM
Fc1cccc2sc(N3CCCCC3)nc12	?	13µM	19µM	?	?	?
CCOc1ccc(CCNC(=O)COC(=O)COc2ccc(Br)cc2)cc1OCC	0	0	0	-	0	0
COc1ccc(/C=C\C(=O)O[C@@H]2C(O)C(O[C@@H]3OC(C)[C@H](O[C@@H]4OCC(O[C@H]5O[C@H](CO)[C@@H](O)C(O)C5O)C(O)C4O)C(O)C3O)[C@H](OC(=O)[C@]34CCC(C)(C)C[C@@H]3C3=CCC5[C@@]6(C)CC(O)C(O[C@@H]7OC(CO)C(O)[C@H](O)[C@H]7O)[C@@](C)(C(=O)O)C6CC[C@@]5(C)[C@]3(CO)CC4)O[C@H]2C)cc1 (stereo partly drawn)	?	0	-	-	-	-
Cc1cc(N/N=C/c2ccc(N(C)C)cc2)c2ccccc2n1	0	0	?	-	0	0
Cc1cccn2c(=O)c3cc(C(=O)NCc4ccccc4)c(=N)n(CCOCCO)c3nc12	-	-	0	0	-	-
COc1cc(NC(=O)COC(=O)CO/N=C(\C)c2ccc3c(c2)OCO3)cc(OC)c1	0	0	0	-	0	0
Cc1ccc2c(c1)sc[n+]2Cc1ccccc1	?	?	5.4µM	0	0	0
COc1ccc(C(=O)O/N=C(\N)c2ccc(Cl)cc2)cc1	?	?	2.39µM	-	?	3.16µM
S=c1[nH]nc(-c2cc(-c3ccccn3)nc3ccccc23)o1	0	0	0	-	0	0
CCC(=O)Nc1cccc(NC(=S)NC(=O)c2ccccc2)c1	?	0	15.1µM	11.2µM	?	2.82µM
Cc1ccc(Cl)cc1Nc1nc(-c2sc(NC(=O)c3ccco3)nc2C)cs1	8.2µM	0	0	0	0	0
O=C(NCc1ccco1)c1cc(-c2cccs2)nc2ccccc12	15µM	0	0	0	0	0
O=Cc1ccc(OCc2ccc3c(c2)OCO3)cc1	?	18.3µM	4.78µM	-	0	0
COc1ccc(C(=O)N2CCC3(CCCN(c4cccc(-c5ccccc5)c4)C3)CC2)cc1	-	-	-	0	-	-
Cc1ccc(N(CC(=O)NCCc2ccc(F)cc2)S(=O)(=O)c2ccc(Cl)c([N+](=O)[O-])c2)c(C)c1	?	0	0	0	0	0
